In article PMC5540273 (PLoS ONE, 2017):
Like-named read-outs stand apart in the source and are kept apart here.

Columns and labels:
GRK2 = test system: T1, GRK2; settings: concentration: 1 μM, replicates: in singlicate; n = 1
T1 construct: gene ADRBK1

GRK3 = test system: T2, GRK3; settings: concentration: 1 μM, replicates: in singlicate; n = 1
T2 construct: gene ADRBK2

GRK4 = settings: concentration: 1 μM, replicates: in singlicate; n = 1
GRK7 = settings: concentration: 1 μM, replicates: in singlicate; n = 1
GSK3A = settings: concentration: 1 μM, replicates: in singlicate; n = 1
GSK3B = settings: n = 1
HASPIN = test system: T3, HASPIN; settings: concentration: 1 μM, replicates: in singlicate; n = 1
T3 construct: gene GSG2

HCK = settings: concentration: 1 μM, replicates: in singlicate; n = 1
HIPK1 = settings: concentration: 1 μM, replicates: in singlicate; n = 1
HIPK2 = settings: concentration: 1 μM, replicates: in singlicate; n = 1
[1] = concentration: 1 μM, replicates: in singlicate
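Note: KINOMEscan kinase panel screen.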

Row | SMILES | %Inh (GRK2) | %Inh (GRK3) | %Inh (GRK4) | %Inh (GRK7) | %Inh (GSK3A) | %Inh (GSK3B; [1]) | %Inh (HASPIN) | %Inh (HCK) | %Inh (HIPK1) | %Inh (HIPK2) | %Inh (GSK3B; 1 µM)
1 | CCc1ccc(-c2ccc3c(c2)-c2nn(C)cc2S(=O)(=O)N3C)cc1 | 0% | 0% | 0% | 0% | 30% | 0% | 23% | 2% | 0% | 0% | –
2 | Cc1cccc(-c2cc(-c3c[nH]nc3-c3ccccn3)ccn2)c1 [GW679395] | 0% | 39% | 0% | 0% | 17% | 7% | 25% | 0% | 0% | 0% | –
3 | CCCC(=O)Nc1n[nH]c2ncc(-c3cccc4ccccc34)cc12 [SB-642057] | 0% | 0% | 0% | 0% | 87% | – | 0% | 1% | 0% | 0% | 33%
4 | Nc1nc(-c2ccccc2F)c(-c2ccnc3ccccc23)s1 [GW560459] | 0% | 50% | 0% | 0% | 3% | 0% | 25% | 0% | 0% | 0% | –
5 | Cc1ccc(-c2ccc3c(ccc4sc5c(c43)NC[C@@H](C)N=C5N(C)C)n2)cn1 | 0% | 1% | 0% | 0% | 0% | 0% | 23% | 14% | 0% | 0% | –
6 | Nc1n[nH]c2nnc(-c3ccccc3)c(-c3ccccc3)c12 [GW554060] | 0% | 44% | 6% | 0% | 91% | – | 10% | 0% | 50% | 86% | 42%
7 | COc1cc2nccc(Nc3cccc(Oc4ccccc4)c3)c2cc1OC.Cl [GW284543] | 28% | 16% | 7% | 0% | 5% | 0% | 11% | 44% | 0% | 25% | –
8 | Cc1cc(Nc2nc(-c3cccc(C)n3)nc3ccccc23)ccn1 [GW872411] | 0% | 0% | 35% | 0% | 0% | 0% | 0% | 7% | 0% | 0% | –
9 | O=C(Nc1n[nH]c2cc(-c3ccccc3F)ccc12)C1CC1 [SB-733371] | 0% | 0% | 26% | 0% | 24% | 19% | 22% | 0% | 2% | 0% | –
10 | O=C(NCCNc1ccnc(Nc2ccc(F)cc2)n1)Nc1ccc2c(c1)OCO2 [GSK1379882] | 0% | 0% | 0% | 0% | 34% | 6% | 0% | 0% | 0% | 0% | –
11 | COC(=O)c1c(-c2ccccc2)c2cc(Br)ccc2c(=O)n1Cc1ccc(S(C)(=O)=O)cc1 | 14% | 0% | 0% | 35% | 0% | 19% | 31% | 9% | 33% | 18% | –
12 | CCC(=O)c1c(-c2ccccc2)c2cc(Cl)ccc2c(=O)n1Cc1cc(C(=O)NC2CC2)n(C)n1 | 0% | 23% | 0% | 12% | 0% | 13% | 25% | 22% | 0% | 8% | –
13 | CN1C(=O)C(Nc2ccccc2)=C(c2ccccc2)C1=O [SB-300079] | 0% | 0% | 0% | 0% | 9% | 3% | 15% | 13% | 28% | 9% | –
14 | CCn1c(-c2nonc2N)nc2ccccc21 [SB-693162/GW549034] | 0% | 14% | 30% | 25% | 0% | 37% | 0% | 0% | 29% | 45% | –
15 | COc1cccc(C2=C(N(C)c3ccccc3)C(=O)NC2=O)c1 [SB-334865] | 0% | 5% | 0% | 0% | 0% | 24% | 2% | 0% | 0% | 0% | –
16 | CCC(=O)c1c(-c2ccccc2)c2cc(Cl)ccc2c(=O)n1Cc1cc(S(C)(=O)=O)n(CC(N)=O)n1 | 0% | 0% | 0% | 0% | 6% | 0% | 0% | 24% | 29% | 0% | –
17 | O=C(Nc1ccc2c(c1)OCO2)NC1CCN(c2ccnc(NCc3ccc(F)cc3)n2)CC1 [GSK1379859] | 0% | 0% | 0% | 0% | 2% | 8% | 0% | 0% | 0% | 0% | –

Row | SMILES | %Inh (GRK2) | %Inh (GRK3) | %Inh (GRK4) | %Inh (GRK7) | %Inh (GSK3A) | %Inh (GSK3B; [1]) | %Inh (HASPIN) | %Inh (HCK) | %Inh (HIPK1) | %Inh (HIPK2) | %Inh (GSK3B; 1 µM)
18 | CCC(=O)c1c(-c2ccccc2)c2cc(Cl)ccc2c(=O)n1Cc1cc(S(C)(=O)=O)n(CCC(C)(C)O)n1 | 0% | 0% | 0% | 29% | 0% | 0% | 43% | 10% | 33% | 29% | –
19 | Nc1ncnc2c1ncn2-c1cccc(F)c1 [SKF-97560] | 61% | 40% | 0% | 4% | 18% | 13% | 45% | 0% | 12% | 16% | –
20 | CN1C(=O)C(Nc2cc(Cl)c(O)c(Cl)c2)=C(c2ccc(Cl)cc2)C1=O [SB-404321] | 22% | 28% | 96.7% | 0% | 0% | 0% | 0% | 0% | 0% | 38% | –
21 | CN(C)c1cc(-c2ccc3c(N)n[nH]c3c2)nc(N)n1 [GSK2219329] | 0% | 0% | 0% | 0% | 0% | 5% | 0% | 0% | 0% | 0% | –
22 | CC(C)(C)c1ccc(C(=O)Nc2cn3cc(-c4ccccc4)ccc3n2)cc1 | 0% | 0% | 26% | 0% | 12% | 30% | 0% | 13% | 43% | 52% | –
23 | Nc1n[nH]c2ncc(-c3ccccc3)cc12 [SB-517081] | 0% | 22% | 21% | 0% | 34% | – | 0% | 0% | 0% | 0% | 20%
24 | Cl.c1ccc(Cn2cnc3cc(Nc4ncnc5ccccc45)ccc32)cc1 [GW272142] | 0% | 50% | 0% | 0% | 0% | 1% | 0% | 0% | 0% | 0% | –
25 | O=C(Nc1n[nH]c2nc(-c3ccccc3)c(Cl)cc12)C1CC1 [SB-734909] | 0% | 83% | 17% | 0% | 90.6% | – | 0% | 0% | 20% | 0% | 56%
26 | COc1cc2ncn(-c3cc(OCc4ccc(S(C)(=O)=O)cc4)c(C(N)=O)s3)c2cc1OC [GW869979] | 45% | 0% | 1% | 0% | 3% | 0% | 40% | 0% | 0% | 9% | –
27 | COc1ccc(Nc2nccc(N3CCC(NS(=O)(=O)c4ccc(NC(C)=O)cc4)C3)n2)cc1 (stereo not shown) [GSK1379729] | 3% | 0% | 49% | 0% | 0% | 7% | 19% | 7% | 0% | 20% | –
28 | COc1cc2nccc(Nc3ccc(OCc4ccc(NC(C)=O)cc4)cc3)c2cc1OC.Cl [GW440135] | 0% | 17% | 23% | 4% | 0% | 0% | 18% | 0% | 0% | 0% | –
29 | Cc1c(Cn2c(C)nn3c(=O)cc(N4CCO[C@H](C)C4)nc23)cccc1C(F)(F)F [GSK2373690] | 0% | 18% | 3% | 0% | 13% | 6% | 0% | 0% | 13% | 0% | –
30 | COc1ccc(-c2cc3c(C)nc(N)nc3n([C@H]3CC[C@H](OCCO)CC3)c2=O)cn1 | 17% | 0% | 1% | 1% | 0% | 1% | 33% | 13% | 17% | 0% | –
31 | Cc1nnc(-c2ccc3ncn(-c4ccc(S(C)=O)cc4)c3c2)o1 (stereo not shown) | 0% | 0% | 0% | 0% | 74% | 36% | 0% | 13% | 28% | 10% | –
32 | Cl.NS(=O)(=O)c1cccc(Nc2cc(-c3ccc(F)cc3)n[nH]2)c1 [GW824645] | 0% | 21% | 0% | 0% | 0% | 6% | 51% | 13% | 36% | 10% | –
33 | COC(=O)c1c(-c2ccccc2)c2cc(C)ccc2c(=O)n1Cc1ccccc1 | 0% | 0% | 28% | 0% | 0% | 0% | 0% | 0% | 0% | 0% | –
34 | COc1cc2ncn(-c3cc(OCc4ccncc4Br)c(C(N)=O)s3)c2cc1OC [GW854278] | 5% | 0% | 35% | 4% | 7% | 0% | 5% | 3% | 0% | 4% | –
